Data reported in the supplement of paper PMC10849652.
Of roughly 7,900 targets only a part is listed; those with a hit were picked by preference. About 0.6% of all pairs of compound and target were hits. Values without a mark were called inactive.

How the values were obtained:
Experiment in all cases: log2 fold change, soluble protein after heating vs DMSO (PISA); higher = thermal stabilisation; K562 cells, 10 uM, 30 min; active = over 0.2 and 3.5 SD of the protein, either way, in both replicates (recomputed)
[1] = compound: CC1=C(C=C(C=C1)NC(=O)C2=CC(=CC=C2)C(C)(C)C#N)NC3=CC4=C(C=C3)N=CN(C4=O)C
Method in brief: (§1)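 Soluble protein was quantified by TMTpro 16plex LC-MS/MS after channel sums were equalised. It was obtained as the supernatant after 21,000xg for 90 min from pooled aliquots of K562 cells (2×10^6 cells/mL, 10 μM compound, 30 min) heated for 3 min across 48°C-58°C and extracted in PBS with 0.5% NP-40 at 4°C. Thermal stability values are relative to control samples and come from duplicates. They are given as log2 fold changes.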

[2] = compound: CC1=C(C=C(C=C1)NC(=O)C2=CC(=CC=C2)N(C)C)NC(=O)C3=CC=C(C=C3)O
Method in brief: as §1

[3] = compound: CC1=CC=C(C=C1)SC2=C3C=C(SC3=CN=C2)C(=O)N
Method in brief: as §1

[4] = compound: CC1=NC(=CC=C1)C2=C(N=C(N2)C(C)(C)C)C3=CC4=NC=CN=C4C=C3
Method in brief: as §1

Nexturastat A = compound: CCCCN(Cc1ccc(C(=O)NO)cc1)C(=O)Nc1ccccc1 [Nexturastat A]
Method in brief: as §1

vemurafenib = compound: CCCS(=O)(=O)Nc1ccc(F)c(C(=O)c2c[nH]c3ncc(-c4ccc(Cl)cc4)cc23)c1F [vemurafenib]
Method in brief: as §1

[5] = compound: CCCS(=O)(=O)Nc1ccc(F)c(C(=O)c2c[nH]c3ncc(Cl)cc23)c1F
Method in brief: as §1

givinostat = compound: CCN(CC)Cc1ccc2cc(COC(=O)Nc3ccc(C(=O)NO)cc3)ccc2c1 [givinostat]
Method in brief: as §1

barasertib = compound: CCN(CCCOc1ccc2c(Nc3cc(CC(=O)Nc4cccc(F)c4)[nH]n3)ncnc2c1)CCOP(=O)(O)O [barasertib]
Method in brief: as §1

[6] = compound: CC[C@@H]1C(=O)N(C)c2cnc(Nc3ccc(C(=O)NC4CCN(C)CC4)cc3OC)nc2N1C1CCCC1
Method in brief: as §1

volasertib = compound: CC[C@@H]1C(=O)N(C)c2cnc(Nc3ccc(C(=O)N[C@H]4CC[C@H](N5CCN(CC6CC6)CC5)CC4)cc3OC)nc2N1C(C)C [volasertib]
Method in brief: as §1

epoxomicin = compound: CC[C@H](C)[C@@H](C(=O)N[C@@H]([C@@H](C)O)C(=O)N[C@@H](CC(C)C)C(=O)[C@]1(CO1)C)NC(=O)[C@H]([C@@H](C)CC)N(C)C(=O)C [epoxomicin]
Method in brief: as §1

[7] = compound: CCn1c(C(=O)N(C2CC2)C2CC2)cc2c3c(ncn3C)c(Nc3cc(C)n(C)n3)nc21
Method in brief: as §1

[8] = compound: CCn1cc(-c2ccnc3[nH]c(-c4cccc(CN(C)C)c4)cc23)c(-c2ccc(NC(=O)N(C)C)cc2)n1
Method in brief: as §1

[9] = compound: CN(C)CC(=O)Nc1ccc2[nH]c(=O)c3ccccc3c2c1
Method in brief: as §1

rosiglitazone = compound: CN(CCOC1=CC=C(C=C1)C[C@H]2C(=O)NC(=O)S2)C3=CC=CC=N3 (racemic) [rosiglitazone]
Method in brief: as §1

[10] = compound: CN1C2=C(C3=C1C(=O)N(N=C3)CC4=CC(=CC=C4)N)SC(=C2)S(=O)C
Method in brief: as §1

[11] = compound: CN1CCC(CNc2ccc3ncc(-c4cccc(OC(F)(F)F)c4)n3n2)CC1
Method in brief: as §1

[12] = compound: CCCc1cc(C)[nH]c(=O)c1CNC(=O)c1cc(-c2ccnc(N3CCN(C)CC3)c2)cc2c1cnn2C(C)C
Method in brief: as §1

[13] = compound: CC[C@H](C)N1C=C(C2=C(C=C(C=C21)C3=CN=C(C=C3)N4CCNCC4)C(=O)NCC5=C(C=C(NC5=O)C)C)C
Method in brief: as §1

Target: CAB39L (UniProt Q9H9S4)
Chain of UniProt Q9H9S4 (Q9H9S4 whole entry, looked up): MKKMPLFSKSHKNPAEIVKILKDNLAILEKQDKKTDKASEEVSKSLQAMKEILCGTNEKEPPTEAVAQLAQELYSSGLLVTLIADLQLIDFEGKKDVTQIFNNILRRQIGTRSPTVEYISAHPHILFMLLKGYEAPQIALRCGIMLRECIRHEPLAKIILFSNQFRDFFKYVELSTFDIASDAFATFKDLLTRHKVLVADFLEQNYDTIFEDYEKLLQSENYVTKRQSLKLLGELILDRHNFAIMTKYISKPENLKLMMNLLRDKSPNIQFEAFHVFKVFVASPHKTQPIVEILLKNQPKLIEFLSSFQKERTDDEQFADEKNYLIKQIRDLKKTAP
- log2 fold change [1]: -0.142
- log2 fold change [2]: -0.008
- log2 fold change [3]: 0.004
- log2 fold change [4]: -0.043
- log2 fold change (Nexturastat A): 0.003
- log2 fold change (vemurafenib): -0.013
- log2 fold change [5]: -0.001
- log2 fold change (givinostat): -0.025
- log2 fold change (barasertib): 0.043
- log2 fold change [6]: -0.134
- log2 fold change (volasertib): -0.054
- log2 fold change (epoxomicin): 0.018
- log2 fold change [7]: 0.008
- log2 fold change [8]: 0.161
- log2 fold change [9]: -0.169
- log2 fold change (rosiglitazone): 0.107
- log2 fold change [10]: -0.047
- log2 fold change [11]: 0.072

Target: CDK5 (UniProt Q00535)
Chain of UniProt Q00535 (Q00535 whole entry, looked up): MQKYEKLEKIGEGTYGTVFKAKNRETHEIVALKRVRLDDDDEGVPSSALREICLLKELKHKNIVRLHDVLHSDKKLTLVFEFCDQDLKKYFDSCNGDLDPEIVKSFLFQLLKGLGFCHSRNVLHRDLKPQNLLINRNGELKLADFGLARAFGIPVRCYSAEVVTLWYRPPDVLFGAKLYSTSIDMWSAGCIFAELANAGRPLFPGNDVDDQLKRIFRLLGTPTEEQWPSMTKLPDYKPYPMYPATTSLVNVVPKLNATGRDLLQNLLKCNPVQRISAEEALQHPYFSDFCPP
- log2 fold change [1]: -0.053
- log2 fold change [2]: -0.009
- log2 fold change [3]: 0.001
- log2 fold change [4]: -0.008
- log2 fold change (Nexturastat A): -0.002
- log2 fold change (vemurafenib): 0.031
- log2 fold change [5]: 0.058
- log2 fold change [12]: 0.078
- log2 fold change (givinostat): 0.003
- log2 fold change [6]: -0.087
- log2 fold change (volasertib): -0.259 (active)
- log2 fold change [13]: 0.095
- log2 fold change (epoxomicin): 0
- log2 fold change [7]: 0.004
- log2 fold change [8]: -0.039
- log2 fold change [9]: 0.002
- log2 fold change (rosiglitazone): 0.041
- log2 fold change [10]: -0.014
- log2 fold change [11]: 0.025

Target: CCDC167 (UniProt Q9P0B6)
Chain of UniProt Q9P0B6 (Q9P0B6 whole entry, looked up): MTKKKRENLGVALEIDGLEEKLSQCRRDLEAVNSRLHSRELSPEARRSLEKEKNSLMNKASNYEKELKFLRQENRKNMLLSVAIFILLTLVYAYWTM
- log2 fold change [1]: 0.064
- log2 fold change [2]: -0.039
- log2 fold change [3]: -0.007
- log2 fold change [4]: -0.042
- log2 fold change (Nexturastat A): 0.022
- log2 fold change [5]: -0.034
- log2 fold change [12]: 0.022
- log2 fold change (givinostat): 0.048
- log2 fold change (barasertib): -0.003
- log2 fold change [6]: 0.069
- log2 fold change (volasertib): -0.12
- log2 fold change [13]: -0.029
- log2 fold change (epoxomicin): 0.019
- log2 fold change [7]: -0.011
- log2 fold change [8]: 0.13
- log2 fold change (rosiglitazone): -0.084
- log2 fold change [10]: -0.095
- log2 fold change [11]: 0.033

Target: COX7B (UniProt P24311)
Chain of UniProt P24311 (P24311 whole entry, looked up): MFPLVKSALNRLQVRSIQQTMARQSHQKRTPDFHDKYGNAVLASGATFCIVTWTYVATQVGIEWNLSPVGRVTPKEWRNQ
- log2 fold change [1]: 0.048
- log2 fold change [3]: 0.045
- log2 fold change [4]: 0.094
- log2 fold change (Nexturastat A): -0.056
- log2 fold change (vemurafenib): -0.148
- log2 fold change [5]: 0.136
- log2 fold change [12]: -0.188
- log2 fold change (givinostat): -0.013
- log2 fold change (barasertib): -0.025
- log2 fold change [6]: -0.011
- log2 fold change (volasertib): 0.024
- log2 fold change [13]: -0.052
- log2 fold change (epoxomicin): 0.023
- log2 fold change [7]: 0.065
- log2 fold change [8]: -0.035
- log2 fold change [9]: 0.04
- log2 fold change (rosiglitazone): -0.033
- log2 fold change [10]: 0.015
- log2 fold change [11]: 0.323 (active)

Target: CDKN1B (UniProt P46527)
Chain of UniProt P46527 (P46527 whole entry, looked up): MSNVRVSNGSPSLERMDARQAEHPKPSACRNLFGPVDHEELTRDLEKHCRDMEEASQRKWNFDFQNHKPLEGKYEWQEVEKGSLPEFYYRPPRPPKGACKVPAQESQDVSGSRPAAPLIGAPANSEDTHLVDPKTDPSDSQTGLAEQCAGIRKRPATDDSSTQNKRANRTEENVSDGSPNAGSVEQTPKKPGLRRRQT
- log2 fold change [1]: -0.016
- log2 fold change [2]: -0.009
- log2 fold change [3]: -0.026
- log2 fold change [4]: 0
- log2 fold change (Nexturastat A): 0.148
- log2 fold change (vemurafenib): -0.176
- log2 fold change [5]: -0.048
- log2 fold change [12]: 0.057
- log2 fold change (givinostat): 0.051
- log2 fold change (barasertib): -0.063
- log2 fold change (volasertib): 0.028
- log2 fold change [13]: -0.083
- log2 fold change (epoxomicin): 0.393
- log2 fold change [7]: -0.034
- log2 fold change [8]: 0.036
- log2 fold change [9]: 0.025
- log2 fold change (rosiglitazone): 0.067
- log2 fold change [10]: 0.06
- log2 fold change [11]: 0.073

Target: CHPT1 (UniProt Q8WUD6)
Chain of UniProt Q8WUD6 (Q8WUD6 whole entry, looked up): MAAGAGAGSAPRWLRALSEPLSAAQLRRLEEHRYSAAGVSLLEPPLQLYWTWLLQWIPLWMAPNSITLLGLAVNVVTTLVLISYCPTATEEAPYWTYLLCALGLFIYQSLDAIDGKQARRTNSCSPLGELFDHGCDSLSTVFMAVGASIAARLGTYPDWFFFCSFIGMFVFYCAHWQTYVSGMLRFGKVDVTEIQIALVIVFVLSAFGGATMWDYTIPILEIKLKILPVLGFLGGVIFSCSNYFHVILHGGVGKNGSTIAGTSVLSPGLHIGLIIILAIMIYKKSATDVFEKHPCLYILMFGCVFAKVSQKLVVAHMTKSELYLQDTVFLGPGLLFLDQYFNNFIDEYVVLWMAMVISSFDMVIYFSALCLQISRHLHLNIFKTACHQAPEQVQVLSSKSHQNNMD
- log2 fold change [1]: 0.088
- log2 fold change [2]: 0.055
- log2 fold change [3]: 0.132
- log2 fold change (Nexturastat A): 0.114
- log2 fold change [5]: 0.051
- log2 fold change [12]: 0.047
- log2 fold change [6]: -0.324
- log2 fold change (volasertib): -0.228
- log2 fold change [13]: 0.119
- log2 fold change (epoxomicin): -0.176
- log2 fold change [8]: -0.042
- log2 fold change [10]: 0.047
- log2 fold change [11]: -0.79 (active)

Target: CLASP2 (UniProt O75122)
Chain of UniProt O75122 (O75122 whole entry, looked up): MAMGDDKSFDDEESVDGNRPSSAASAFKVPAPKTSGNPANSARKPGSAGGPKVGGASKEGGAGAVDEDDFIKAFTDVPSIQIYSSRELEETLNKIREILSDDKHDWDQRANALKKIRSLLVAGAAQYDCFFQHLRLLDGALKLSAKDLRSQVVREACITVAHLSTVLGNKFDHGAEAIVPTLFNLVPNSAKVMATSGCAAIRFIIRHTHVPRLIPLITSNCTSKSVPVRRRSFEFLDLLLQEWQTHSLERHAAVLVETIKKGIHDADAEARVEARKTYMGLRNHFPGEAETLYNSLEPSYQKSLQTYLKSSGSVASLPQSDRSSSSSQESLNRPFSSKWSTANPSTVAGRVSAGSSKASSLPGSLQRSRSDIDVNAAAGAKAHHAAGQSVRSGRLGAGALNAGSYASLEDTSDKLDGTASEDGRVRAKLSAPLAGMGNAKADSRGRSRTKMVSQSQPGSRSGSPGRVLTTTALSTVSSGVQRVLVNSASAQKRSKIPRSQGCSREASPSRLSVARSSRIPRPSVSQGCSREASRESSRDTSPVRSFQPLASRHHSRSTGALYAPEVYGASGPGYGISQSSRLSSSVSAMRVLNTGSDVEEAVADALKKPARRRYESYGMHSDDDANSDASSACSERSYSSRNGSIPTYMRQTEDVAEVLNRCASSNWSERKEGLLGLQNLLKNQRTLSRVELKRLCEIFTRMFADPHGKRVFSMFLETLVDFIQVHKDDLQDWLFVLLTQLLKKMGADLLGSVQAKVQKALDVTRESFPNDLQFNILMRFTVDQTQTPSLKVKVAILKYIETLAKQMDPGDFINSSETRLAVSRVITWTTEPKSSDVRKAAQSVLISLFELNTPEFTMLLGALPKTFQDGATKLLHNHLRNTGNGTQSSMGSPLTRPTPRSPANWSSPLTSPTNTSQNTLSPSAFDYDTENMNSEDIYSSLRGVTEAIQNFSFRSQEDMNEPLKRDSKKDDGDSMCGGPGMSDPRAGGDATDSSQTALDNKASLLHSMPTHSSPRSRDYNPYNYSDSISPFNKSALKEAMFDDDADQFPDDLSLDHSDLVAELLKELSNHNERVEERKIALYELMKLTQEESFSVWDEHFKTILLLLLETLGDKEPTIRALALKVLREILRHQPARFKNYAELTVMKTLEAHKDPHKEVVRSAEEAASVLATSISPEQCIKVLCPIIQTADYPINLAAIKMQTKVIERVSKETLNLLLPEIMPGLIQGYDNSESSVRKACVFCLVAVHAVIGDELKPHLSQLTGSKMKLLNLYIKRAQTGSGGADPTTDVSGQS
- log2 fold change [2]: -0.286
- log2 fold change [3]: -0.103
- log2 fold change [4]: 0.065
- log2 fold change [5]: -0.068
- log2 fold change [12]: -0.017
- log2 fold change (givinostat): 0.031
- log2 fold change (barasertib): 0.031
- log2 fold change [6]: -0.104
- log2 fold change (volasertib): -0.123
- log2 fold change [13]: 0.083
- log2 fold change [7]: -0.038
- log2 fold change (rosiglitazone): 0.166

Target: CRLS1 (UniProt Q9UJA2)
Chain of UniProt Q9UJA2 (Q9UJA2 whole entry, looked up): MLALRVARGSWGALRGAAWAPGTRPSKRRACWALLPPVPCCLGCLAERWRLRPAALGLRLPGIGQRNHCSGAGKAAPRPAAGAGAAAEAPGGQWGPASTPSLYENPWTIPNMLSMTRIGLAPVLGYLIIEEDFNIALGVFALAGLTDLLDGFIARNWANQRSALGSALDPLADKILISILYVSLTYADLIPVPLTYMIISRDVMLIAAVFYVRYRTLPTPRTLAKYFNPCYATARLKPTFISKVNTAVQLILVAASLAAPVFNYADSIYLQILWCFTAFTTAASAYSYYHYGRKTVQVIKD
- log2 fold change [1]: 0.337 (active)
- log2 fold change [3]: 0.064
- log2 fold change [4]: -0.014
- log2 fold change (vemurafenib): 0.033
- log2 fold change [5]: 0.117
- log2 fold change [12]: -0.074
- log2 fold change (givinostat): -0.108
- log2 fold change [6]: 0.029
- log2 fold change (volasertib): 0.026
- log2 fold change [13]: 0.001
- log2 fold change [7]: -0.024
- log2 fold change [8]: 0.052
- log2 fold change [9]: -0.024
- log2 fold change [10]: -0.006
- log2 fold change [11]: 0.09

Target: CCDC187, A0A1W2PQX5
- log2 fold change [2]: -0.105
- log2 fold change (Nexturastat A): 0.003
- log2 fold change [13]: 0.012
- log2 fold change (epoxomicin): 0.085
- log2 fold change [8]: -0.03
- log2 fold change [11]: -0.029

Target: CS (UniProt F8VU34)
- log2 fold change (barasertib): -0.024
- log2 fold change [6]: -0.093
- log2 fold change (rosiglitazone): 0.221

Target: CNN3 (UniProt Q15417)
Chain of UniProt Q15417 (Q15417 whole entry, looked up): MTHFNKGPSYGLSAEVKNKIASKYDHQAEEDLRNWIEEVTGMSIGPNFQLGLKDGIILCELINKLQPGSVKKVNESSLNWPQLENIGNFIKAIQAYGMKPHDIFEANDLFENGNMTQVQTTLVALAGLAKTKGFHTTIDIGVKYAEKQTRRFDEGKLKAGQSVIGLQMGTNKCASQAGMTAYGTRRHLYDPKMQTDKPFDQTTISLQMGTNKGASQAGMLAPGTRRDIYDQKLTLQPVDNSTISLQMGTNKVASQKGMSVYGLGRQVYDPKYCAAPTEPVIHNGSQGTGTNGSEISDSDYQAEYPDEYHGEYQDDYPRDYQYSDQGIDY
- log2 fold change [1]: 0.014
- log2 fold change [3]: 0.064
- log2 fold change (Nexturastat A): 0.015
- log2 fold change (vemurafenib): 0.034
- log2 fold change [5]: 0.07
- log2 fold change [12]: -0.018
- log2 fold change (givinostat): 0.073
- log2 fold change (barasertib): 0.047
- log2 fold change [6]: -0.08
- log2 fold change (volasertib): -0.368 (active)
- log2 fold change [13]: 0.072
- log2 fold change (epoxomicin): 0.066
- log2 fold change [7]: 0.005
- log2 fold change [8]: 0.008
- log2 fold change [9]: 0.106
- log2 fold change (rosiglitazone): 0.058
- log2 fold change [10]: -0.018
- log2 fold change [11]: -0.055
